Source: PubChem BioAssay (EPA / NIEHS)
Active and inactive are the calls of the source. The calls were made as follows: active = hit-call score of the fitted dose curve at least 0.9, where 1 is the maximum; inactive = score below 0.9.

Columns and labels:
[1] = ATG_CRE_CIS: Attagene CIS-FACTORIAL HepG2 Assay for human cAMP Responsive Element (CRE) binding protein 3 (AID 2282926); settings: HepG2 CRE cis-reporter, Attagene multiplexed mRNA; actives raise or lower the signal
Method in brief: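 Readout: fluorescently labelled reporter transcripts resolved by capillary electrophoresis after RT-PCR, taken 24 h post-dosing in transfected HepG2. Endogenous transcription factor activity drives each cis-element reporter; gain or loss of signal fitted relative to DMSO control.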

[2] = target: CCAAT/enhancer-binding protein beta (Homo sapiens) (UniProt P17676); assay: ATG_C_EBP_CIS: Attagene CIS-FACTORIAL HepG2 Assay for human CCAAT/Enhancer Binding Protein (C/EBP) beta (AID 2282927); settings: HepG2 Attagene cis-factorial transcription factor reporter; actives raise or lower the signal
Chain of CCAAT/enhancer-binding protein beta (Homo sapiens) (P17676 whole entry, looked up, the tested form may be a part): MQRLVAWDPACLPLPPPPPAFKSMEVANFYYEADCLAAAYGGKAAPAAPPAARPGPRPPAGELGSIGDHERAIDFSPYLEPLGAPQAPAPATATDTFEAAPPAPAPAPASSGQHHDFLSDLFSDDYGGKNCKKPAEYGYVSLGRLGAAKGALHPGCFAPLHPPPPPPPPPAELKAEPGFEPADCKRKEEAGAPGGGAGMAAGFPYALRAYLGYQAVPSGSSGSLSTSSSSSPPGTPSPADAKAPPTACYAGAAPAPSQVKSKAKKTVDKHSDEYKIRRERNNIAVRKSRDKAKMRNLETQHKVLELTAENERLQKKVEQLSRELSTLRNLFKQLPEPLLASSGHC
Method in brief: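 Endogenous C/EBPb-driven reporter transcripts measured in transfected human HepG2 cells at 24 h via RT-PCR and capillary electrophoresis of labelled fragments. Activity fitted in both directions relative to DMSO baseline.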

[3] = ATG_CMV_CIS: Attagene CIS-FACTORIAL HepG2 Assay for human CMV (Internal Marker) (AID 2282928); settings: HepG2 CMV promoter reporter, transcription factor profiling; actives raise or lower the signal;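 also: endpoint acts as a background internal control marker rather than a target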
Method in brief: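 Reporter transcripts from transfected HepG2 cells are isolated after 24 h of chemical dosing, reverse-transcribed and amplified. Fragments labeled with 6-FAM are cut with HpaI and quantified by capillary electrophoresis; DMSO defines baseline.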

[4] = ATG_DR4_LXR_CIS: Attagene CIS-FACTORIAL HepG2 Assay for human Liver X Receptor (LXR), DR4 submotif (AID 2282929); settings: HepG2 Attagene DR4 cis-reporter, mRNA transcription; actives raise or lower the signal
Method in brief: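 HepG2, transient MRTU transfection, cis-element (DR4) promoter; 24 h compound exposure; total RNA → oligo(dT) RT → PCR → 6-FAM primer extension → HpaI cut → CE. Gain/loss vs DMSO, bidirectional fit.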

[5] = target: Aryl hydrocarbon receptor (Homo sapiens) (UniProt P35869); assay: ATG_Ahr_CIS: Attagene CIS-FACTORIAL HepG2 Assay for human Aryl Hydrocarbon Receptor (Ahr) (AID 2282930); settings: HepG2 AhR cis-factorial reporter transcription; actives raise or lower the signal
Chain of Aryl hydrocarbon receptor (Homo sapiens) (P35869 whole entry, looked up): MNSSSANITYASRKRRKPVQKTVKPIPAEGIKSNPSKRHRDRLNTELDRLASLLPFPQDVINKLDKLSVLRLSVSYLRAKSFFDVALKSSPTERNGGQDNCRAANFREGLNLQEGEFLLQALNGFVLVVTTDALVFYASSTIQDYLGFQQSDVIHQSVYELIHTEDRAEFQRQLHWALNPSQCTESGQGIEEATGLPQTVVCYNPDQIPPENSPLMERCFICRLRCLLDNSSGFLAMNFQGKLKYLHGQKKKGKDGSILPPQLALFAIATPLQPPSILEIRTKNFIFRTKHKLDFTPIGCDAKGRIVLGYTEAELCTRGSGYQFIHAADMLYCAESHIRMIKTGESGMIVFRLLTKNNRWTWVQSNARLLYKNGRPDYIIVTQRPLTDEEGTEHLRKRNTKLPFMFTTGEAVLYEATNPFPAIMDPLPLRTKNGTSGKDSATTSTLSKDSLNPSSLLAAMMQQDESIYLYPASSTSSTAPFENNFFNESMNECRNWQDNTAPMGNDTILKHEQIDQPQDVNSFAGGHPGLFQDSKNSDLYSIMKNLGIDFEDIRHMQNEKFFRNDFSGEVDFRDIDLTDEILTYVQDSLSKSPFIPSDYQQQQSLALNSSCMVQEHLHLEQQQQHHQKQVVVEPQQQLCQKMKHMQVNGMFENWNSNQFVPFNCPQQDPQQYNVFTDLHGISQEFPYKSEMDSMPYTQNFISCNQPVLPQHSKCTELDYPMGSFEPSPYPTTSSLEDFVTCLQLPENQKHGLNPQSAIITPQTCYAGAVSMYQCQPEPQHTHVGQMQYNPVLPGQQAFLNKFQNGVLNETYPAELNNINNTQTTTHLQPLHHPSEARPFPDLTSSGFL
Method in brief: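 Reporter mRNA levels, quantified by RT-PCR and fluorescent capillary electrophoresis, reflect endogenous AhR transcriptional activity in HepG2 cells carrying transfected cis-promoter reporter constructs. Readout at 24 h post-dose; gain or loss fitted against DMSO baseline.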

[6] = ATG_AP_1_CIS: Attagene CIS-FACTORIAL HepG2 Assay for human Activator Protein 1 (AP-1) (AID 2282931); settings: HepG2 Attagene cis-factorial AP-1 reporter mRNA; actives raise or lower the signal
Method in brief: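 Transient MRTU transfection of HepG2 → 24 h chemical treatment → RNA isolation, RT-PCR, 6-FAM labelling, HpaI digest → capillary electrophoresis. Fit: bidirectional, DMSO negative control.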

[7] = ATG_AP_2_CIS: Attagene CIS-FACTORIAL HepG2 Assay for human Activator Protein 2 (AP-2) (AID 2282932); settings: HepG2 AP-2 cis-reporter, Attagene transcription factor profiling; actives raise or lower the signal
Method in brief: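 Endogenous transcription factor activity is reported through transfected multiplex reporter constructs in HepG2, after 24 h of compound exposure. Transcripts were quantified by RT-PCR and capillary electrophoresis of fluorescent fragments. Bidirectional fit against DMSO.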

[8] = ATG_BRE_CIS: Attagene CIS-FACTORIAL HepG2 Assay for human Bone Morphogenetic Protein (BMP) Response Element (BRE) (AID 2282933); settings: HepG2 BMP response element reporter, Attagene transcription factor profiling; actives raise or lower the signal
Method in brief: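 Transient MRTU transfection of human HepG2 liver cells; 24 h compound treatment; total RNA isolated, reverse-transcribed, PCR-amplified, 6-FAM labelled, HpaI-cut, capillary electrophoresis. DMSO = negative control/baseline, bidirectional fit.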

[9] = target: Transcription factor E2F1 (Homo sapiens) (UniProt Q01094); assay: ATG_E2F_CIS: Attagene CIS-FACTORIAL HepG2 Assay for human E2F Transcription Factor 1 (AID 2282935); settings: HepG2 Attagene cis-reporter, E2F reporter RNA transcripts; actives raise or lower the signal
Chain of Transcription factor E2F1 (Homo sapiens) (Q01094 whole entry, looked up): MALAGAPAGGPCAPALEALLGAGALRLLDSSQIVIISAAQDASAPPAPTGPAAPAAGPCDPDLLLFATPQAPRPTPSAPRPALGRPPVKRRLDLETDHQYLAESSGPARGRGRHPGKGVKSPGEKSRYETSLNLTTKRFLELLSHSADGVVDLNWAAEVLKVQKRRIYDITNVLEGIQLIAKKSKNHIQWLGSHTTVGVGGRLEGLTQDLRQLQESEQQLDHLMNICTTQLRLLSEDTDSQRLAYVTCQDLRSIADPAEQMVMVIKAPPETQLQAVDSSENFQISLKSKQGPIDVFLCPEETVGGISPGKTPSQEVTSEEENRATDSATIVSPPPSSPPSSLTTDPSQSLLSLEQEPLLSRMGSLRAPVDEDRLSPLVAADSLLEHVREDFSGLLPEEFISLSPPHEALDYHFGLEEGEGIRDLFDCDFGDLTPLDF
Method in brief: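 Gain or loss of reporter transcript, fitted against DMSO, reflects E2F1-driven transcription. Transiently transfected HepG2 dosed 24 h before RNA isolation. Quantified by fluorescent RT-PCR products separated by capillary electrophoresis.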

[10] = ATG_E_Box_CIS: Attagene CIS-FACTORIAL HepG2 Assay for human Enhancer Box (E-box) (AID 2282936); settings: HepG2 E-box cis-reporter transcription, actives raise or lower the signal
Method in brief: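 E-box-driven reporter transcripts measured in transiently transfected HepG2 after 24 h exposure: RNA reverse-transcribed, PCR-amplified, fluorescently labelled, digested and resolved by capillary electrophoresis. Gain or loss relative to DMSO.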

[11] = ATG_M_61_CIS: Attagene CIS-FACTORIAL HepG2 Assay for M61 Transcription Factor (Internal Marker) (AID 2282937); settings: HepG2 Attagene CIS-FACTORIAL M61 internal marker reporter; actives raise or lower the signal
Method in brief: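 Human liver HepG2, transient MRTU transfection (cis promoter elements), 24 h compound. Total RNA → oligo(dT) RT → PCR → FAM label → HpaI → CE. Internal background marker; bidirectional fitting, DMSO = baseline.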

[12] = ATG_EGR_CIS: Attagene CIS-FACTORIAL HepG2 Assay for human Early Growth Response 1 (EGR1) (AID 2282938); settings: HepG2 Attagene CIS-FACTORIAL EGR reporter mRNA; actives raise or lower the signal
Method in brief: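 Transient transfection of human HepG2 with multiple cis-regulated reporter units, chemical exposure 24 h, total RNA isolated. Reverse transcription, PCR, fluorescent labelling and capillary electrophoresis quantify reporter transcripts; activity fitted bidirectionally against DMSO.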

[13] = ATG_M_19_CIS: Attagene CIS-FACTORIAL HepG2 Assay for M19 Transcription Factor (Internal Marker) (AID 2282939); settings: HepG2 Attagene CIS-FACTORIAL M19 internal marker reporter; actives raise or lower the signal
Method in brief: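 Transfect HepG2 with MRTU reporter library → dose chemical, 24 h → isolate total RNA, reverse-transcribe with oligo(dT) → PCR, 6-FAM label, HpaI cut (2 h, 37 C) → capillary electrophoresis. Bidirectional fit vs DMSO.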

[14] = ATG_ERE_CIS: Attagene CIS-FACTORIAL HepG2 Assay for Estrogen Response Element (ERE) (AID 2282940); settings: HepG2 ERE cis-reporter, Attagene RNA transcript; actives raise or lower the signal
Method in brief: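 Transient MRTU transfection of human HepG2; cis-element promoters; 24 h dosing; total RNA → RT (oligo dT) → PCR → 6-FAM primer extension → HpaI digest → CE fluorescence. Bidirectional fit, DMSO baseline.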

[15] = ATG_Ets_CIS: Attagene CIS-FACTORIAL HepG2 Assay for human Erythroblast Transformation Specific (ETS) (AID 2282941); settings: HepG2 ETS cis-reporter transcription, actives raise or lower the signal
Method in brief: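 Bidirectional fit versus DMSO of reporter mRNA signal, detected by RT-PCR and capillary electrophoresis in HepG2 cells transiently transfected with cis-element reporters and dosed 24 h.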

[16] = target: Hepatocyte nuclear factor 3-beta (Homo sapiens) (UniProt Q9Y261); assay: ATG_FoxA2_CIS: Attagene CIS-FACTORIAL HepG2 Assay for human Forkhead box A2 (FOXA2) (AID 2282942); settings: HepG2 cis-reporter transcription factor activity, 24 h; actives raise or lower the signal
Chain of Hepatocyte nuclear factor 3-beta (Homo sapiens) (Q9Y261 whole entry, looked up): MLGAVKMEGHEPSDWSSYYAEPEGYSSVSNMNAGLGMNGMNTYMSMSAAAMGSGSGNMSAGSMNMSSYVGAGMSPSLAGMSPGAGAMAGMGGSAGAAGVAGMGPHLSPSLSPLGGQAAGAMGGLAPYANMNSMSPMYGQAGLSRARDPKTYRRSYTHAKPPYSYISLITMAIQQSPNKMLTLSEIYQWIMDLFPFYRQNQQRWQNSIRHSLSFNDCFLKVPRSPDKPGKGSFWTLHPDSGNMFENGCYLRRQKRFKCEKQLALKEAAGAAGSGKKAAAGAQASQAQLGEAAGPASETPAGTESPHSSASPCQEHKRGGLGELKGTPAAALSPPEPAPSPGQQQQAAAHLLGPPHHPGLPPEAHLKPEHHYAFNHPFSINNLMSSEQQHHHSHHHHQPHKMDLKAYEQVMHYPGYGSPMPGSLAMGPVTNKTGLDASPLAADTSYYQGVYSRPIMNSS
Method in brief: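 Transient MRTU transfection of HepG2 liver cells; 24 h treatment; total RNA → oligo(dT) RT → PCR → FAM primer extension → HpaI cut → CE. Bidirectional fit vs DMSO.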

[17] = ATG_GATA_CIS: Attagene CIS-FACTORIAL HepG2 Assay for human GATA Binding Protein (AID 2282944); settings: HepG2 GATA cis-element reporter, Attagene multiplex mRNA; actives raise or lower the signal
Method in brief: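 Transient MRTU transfection, HepG2, 24 h compound exposure. Total RNA → oligo(dT) RT → PCR → 6-FAM primer extension → HpaI cut → CE. Bidirectional fit vs DMSO.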

[18] = ATG_GLI_CIS: Attagene CIS-FACTORIAL HepG2 Assay for human Zinc Finger Protein GLI1 (AID 2282945); settings: HepG2, Attagene cis-factorial reporter mRNA, GLI element; actives raise or lower the signal
Method in brief: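 Bidirectional curve fits relative to DMSO, using reporter mRNA levels from RT-PCR plus capillary electrophoresis. Cells were HepG2 transiently carrying cis-regulated reporter constructs, harvested 24 h after dosing.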

[19] = ATG_FoxO_CIS: Attagene CIS-FACTORIAL HepG2 Assay for human Forkhead box O (FoxO) (AID 2282943); settings: HepG2 Attagene cis-reporter, FoxO element, mRNA; actives raise or lower the signal
Method in brief: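 Endogenous transcription factor activity read from multiplexed cis-promoter reporter transcripts in transiently transfected HepG2, 24 h after dosing. Reporter RNA measured via RT-PCR plus capillary electrophoresis of FAM-labeled products; gain or loss relative to DMSO.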

Measured: AC50

Cc1ncc([N+](=O)[O-])n1C
not listed: [19]
inactive: all other assays above

OCCN1CCNCC1
not listed: [17]
inactive: all other assays above

O=C(O)COCCN1CCN(C(c2ccccc2)c2ccc(Cl)cc2)CC1 (stereo unspecified)
active: [14] 18.8 µM
not listed: [16]
inactive: all other assays above

COc1cc2ncnc(Nc3cccc(Cl)c3)c2cc1OC
active: [7] 5.09 µM | [12] 19.5 µM
inactive: all other assays above

COC(=O)OC
not listed: [14]
inactive: all other assays above

CCCCCCCCCCCCSC
active: [3] 100 µM
not listed: [14]
inactive: all other assays above

CSc1nnc(C(C)(C)C)c(=O)[nH]1
not listed: [15]
inactive: all other assays above

O=C1O[C@@H]2[C@@H](O)[C@H](O)O[C@@H]2[C@H]1O
not listed: [15]
inactive: all other assays above

CCC(=O)/C=C/C1C(C)=CCCC1(C)C (stereo unspecified)
not listed: [14]
inactive: all other assays above

CCC/C=C/C=O
not listed: [15] | [19]
inactive: all other assays above

CC(C#N)(CCC(=O)O)N=NC(C)(C#N)CCC(=O)O (stereo unspecified)
not listed: [14]
inactive: all other assays above

O=C(O)c1snc(Cl)c1Cl
active: [1] 155 µM | [4] 100 µM | [5] 14.5 µM | [6] 100 µM | [12] 164 µM | [19] 130 µM
not listed: [14]
inactive: all other assays above

CC1(C)[C@@H]2CC[C@@]1(C)[C@H](O)C2
not listed: [14]
inactive: all other assays above

COC(C(=O)O)c1ccccc1 (stereo unspecified)
not listed: [14]
inactive: all other assays above

CC(=O)Nc1ccc(C)cc1C
not listed: [14]
inactive: all other assays above

Cc1ccc(C(C)C)cc1O
not listed: [14]
inactive: all other assays above

CC(C)(COC(=O)c1ccccc1)COC(=O)c1ccccc1
not listed: [14]
inactive: all other assays above

O=C(Cl)c1cccc(C(=O)Cl)c1
not listed: [14]
inactive: all other assays above

CC(=O)OCc1ccc2c(c1)OCO2
not listed: [14]
inactive: all other assays above

CCCc1ccccc1O
active: [5] 23.9 µM
not listed: [14]
inactive: all other assays above

CC(O)C(C)O (stereo unspecified)
not listed: [14]
inactive: all other assays above

CC(C)(C)NC(N)=O
not listed: [15] | [17]
inactive: all other assays above

O=C=NC1CCC(CC2CCC(N=C=O)CC2)CC1 (stereo unspecified)
active: [1] 28.4 µM | [2] 65.1 µM | [3] 64.8 µM | [4] 179 µM | [5] 83.7 µM | [8] 41.7 µM | [10] 76.9 µM | [13] 100 µM | [18] 174 µM
inactive: [6] | [7] | [9] | [11] | [12] | [15] | [16] | [19] | [17]

Cc1ccc2sc3cccc(C)c3c2c1
not listed: [15]
inactive: all other assays above

CC(C)c1ccc(C(C)C)cc1
active: [3] 156 µM | [14] 155 µM
not listed: [15]
inactive: all other assays above

CCn1c2ccccc2c2cc(N)ccc21
active: [3] 31.7 µM | [5] 5.05 µM | [8] 100 µM
not listed: [15]
inactive: all other assays above

CCCCCCOC(=O)CC
not listed: [15]
inactive: all other assays above

CCCCCCCCCCCCN
active: [4] 10.2 µM
not listed: [14]
inactive: all other assays above

C=CC(=O)NCOCC(C)C
not listed: [14]
inactive: all other assays above
